Results filed as inconclusive are left out. A call without a number means that no potency is given here. Calls of active or inactive are those of the source. The call rests on the fitted dose curve; in most records, active means well fitted curve in the direction sought with a large enough effect; inconclusive means small, poorly fitted or top-dose-only effect, or another doubt; inactive means no such curve, though single readings can be large; an effect the other way counts as inactive or inconclusive.
Assays:
[1] = target: Protein phosphatase 1D (Homo sapiens) (UniProt O15297); experiment: Rhodamine-PBP qHTS Assay for Modulators of WT P53-Induced Phosphatase 1 (WIP1) (AID 1347425)
Method in brief: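 Steps: enzyme with Rh-PBP sensor and compounds, room-temperature incubation of 1 hr, baseline read, addition of VEPPL-pS-QETFS (10 uM final), kinetic fluorescence reads at 525/598 nm. Activity equals final minus baseline signal.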

[2] = Validation qHTS assay for inhibitors of Activation Induced Cytidine Deaminase (AID): UDG Counterscreen signal (AID 1347427)
Method in brief: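 Fluorescence at 560 nm excitation, 665 nm emission reports UDG signal after 250 mM NaOH (2x) addition and 30 min. Enzymes (AID 1 uM, UDG 2 U/mL, at 4/3x) preincubated 10 min with compound, then 4 h with 4x 250 nM DJC20/DJC23 substrate at room temperature.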

[3] = target: Single-stranded DNA cytosine deaminase (Homo sapiens) (UniProt Q9GZX7); experiment: Validation qHTS assay for inhibitors of Activation Induced Cytidine Deaminase (AID): AID signal (AID 1347429)
Method in brief: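 Compounds (up to 114 uM final) are tested against AID plus UDG using DJC20/DJC23 FRET substrate. Reactions incubate 4 hr at room temperature, receive NaOH for 30 min, and are read at Ex 540/Em 590 nm.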

Chain of Single-stranded DNA cytosine deaminase (Homo sapiens) (Q9GZX7 whole entry, looked up): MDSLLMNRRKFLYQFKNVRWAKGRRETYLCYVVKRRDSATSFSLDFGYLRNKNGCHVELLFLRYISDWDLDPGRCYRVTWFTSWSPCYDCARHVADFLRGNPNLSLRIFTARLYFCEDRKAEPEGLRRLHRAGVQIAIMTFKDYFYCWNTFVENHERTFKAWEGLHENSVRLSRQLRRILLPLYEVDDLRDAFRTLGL
Chain of Protein phosphatase 1D (Homo sapiens) (O15297 whole entry, looked up): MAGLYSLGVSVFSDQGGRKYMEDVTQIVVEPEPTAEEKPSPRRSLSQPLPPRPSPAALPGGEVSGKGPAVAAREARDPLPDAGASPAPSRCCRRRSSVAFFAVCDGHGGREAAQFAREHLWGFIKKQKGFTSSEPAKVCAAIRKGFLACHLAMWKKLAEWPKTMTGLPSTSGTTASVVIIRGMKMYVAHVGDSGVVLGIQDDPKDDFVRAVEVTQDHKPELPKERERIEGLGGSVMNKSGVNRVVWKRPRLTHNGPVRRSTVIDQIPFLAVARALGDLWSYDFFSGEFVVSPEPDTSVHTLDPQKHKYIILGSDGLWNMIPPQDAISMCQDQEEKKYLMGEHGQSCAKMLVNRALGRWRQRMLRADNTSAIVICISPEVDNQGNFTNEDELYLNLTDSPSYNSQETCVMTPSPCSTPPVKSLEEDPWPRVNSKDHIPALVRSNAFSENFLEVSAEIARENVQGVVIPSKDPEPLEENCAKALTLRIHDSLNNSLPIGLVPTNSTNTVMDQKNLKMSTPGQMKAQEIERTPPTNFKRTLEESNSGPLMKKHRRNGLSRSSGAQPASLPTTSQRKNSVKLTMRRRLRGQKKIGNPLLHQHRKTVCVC

Compound | outcome [1] | outcome [2] | Potency [3]
CC(=O)O[C@]1(C(C)=O)CC[C@H]2[C@@H]3C=C(Cl)C4=CC(=O)[C@@H]5C[C@@H]5[C@]4(C)[C@H]3CC[C@@]21C | inactive |  | 
CCCCCN(C)CCC(O)(P(=O)(O)O)P(=O)(O)O |  | inactive | inactive
CC(C)OC(=O)C(C)(C)Oc1ccc(C(=O)c2ccc(Cl)cc2)cc1 |  | inactive | inactive

Source: PubChem BioAssay (NCATS)
